The results in this text go back to PubChem BioAssay (NCI).

This is part of a sample that, as a whole, favours compounds with a hit. Of some 83,000 tested, about 20% had one in any assay.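 A percent growth of 40 corresponds to 60% growth inhibition; 0 means no net growth; -100 means all cells died. Active threshold: below 10.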 A number with no mark means an inactive call. Calls of active or inactive are those of the source.

Common to all, as to experiment: NCI-60 one-dose screen, 48 h (100 = growth as untreated, 0 = no growth, -100 = all killed)
One assay relates to NCI-H23 lung. The note with it: 10 µM unless noted.
Another assay has as its system NCI-H226 lung. The note with it: 10 µM unless noted.
Another assay concerns NCI-H322M lung. The conditions noted are these: 10 µM unless noted.
The next assay deals with HOP-62 NSCLC. The note with it: 10 µM unless noted.
Another assay has as its system NCI-H460 lung. The conditions noted are these: 10 µM unless noted.
The next assay relates to HOP-92 NSCLC. The conditions noted are these: 10 µM unless noted.
The next assay has as its system NCI-H522 lung. The conditions noted are these: 10 µM unless noted.
In another assay the test system is A549/ATCC NSCLC. The conditions noted are these: 10 µM unless noted.
For another assay, the system named is 786-0 renal. The note with it: 10 µM unless noted.
The test system of another assay is COLO 205 colon. The note with it: 10 µM unless noted.
A further assay concerns DU-145 prostate. The note with it: 10 µM unless noted.
For a further assay, the system named is K-562 leukemia. The note with it: 10 µM unless noted.
In another assay the test system is MALME-3M melanoma. The note with it: 10 µM unless noted.
The test system of the next assay is MDA-MB-231 breast. The conditions noted are these: 10 µM unless noted.
For another assay, the system named is RXF 393 renal. The note with it: 10 µM unless noted.
A further assay relates to SF-268 CNS. The conditions noted are these: 10 µM unless noted.
A further assay relates to SF-295 CNS. The note with it: 10 µM unless noted.
The next assay relates to SF-539 CNS. The conditions noted are these: 10 µM unless noted.
In a further assay the test system is UACC-257 melanoma. The note with it: 10 µM.
In the next assay the test system is M14 melanoma. The conditions noted are these: 10 µM unless noted.

With `O=C1c2c(O)cc(O)cc2O[C@@H](c2ccc(O)cc2)[C@@H]1c1c(O)cc(O)c2c(=O)cc(-c3ccc(O)c(O)c3)oc12`, the growth in the assay with NCI-H23 lung is 92%; in the assay on NCI-H226 lung, 76.6%; with NCI-H322M lung, 97%; with HOP-62 NSCLC, 96.3%; in the assay with NCI-H460 lung, 112%; in the assay on HOP-92 NSCLC, 104%. The growth was 97.4% in the assay on NCI-H522 lung; 106% with A549/ATCC NSCLC; 100% in the assay on 786-0 renal; 114% in the assay on COLO 205 colon; 106% with DU-145 prostate; 111% in the assay with K-562 leukemia. The growth in the assay on MALME-3M melanoma was 90.7%; in the assay with MDA-MB-231 breast, 111%; in the assay with RXF 393 renal it was 112%; in the assay with SF-268 CNS it was 101%; in the assay on SF-295 CNS, 108%; in the assay with SF-539 CNS, 95.8%. The growth in the assay with UACC-257 melanoma is 108%; with M14 melanoma it was 94.8%.

For `CCOc1ccc2nc(NC(=O)Nc3ccccc3C)sc2c1`, the growth in the assay on NCI-H23 lung is 76.4%; in the assay with NCI-H226 lung, 38.3%; in the assay with NCI-H322M lung, 87%; in the assay with HOP-62 NSCLC it was 49%; in the assay on NCI-H460 lung it was 42.4%; in the assay with HOP-92 NSCLC it was 126%. In addition, the growth in the assay on NCI-H522 lung is 32.7%; in the assay on A549/ATCC NSCLC it was 54.7%; with 786-0 renal, 64.9%; in the assay on COLO 205 colon, 49.9%; in the assay on DU-145 prostate, 70.3%; in the assay on K-562 leukemia, 14.6%. The growth in the assay on MALME-3M melanoma is 48.6%; in the assay with MDA-MB-231 breast, 71.2%; in the assay with RXF 393 renal, 49.5%; in the assay on SF-268 CNS, 78.6%; in the assay on SF-295 CNS it was 35.2%; with SF-539 CNS it was 57.1%. Further, the growth with UACC-257 melanoma is 68.4%; with M14 melanoma, 23.4%.

With `CCNC(=O)Oc1ccc(/C(=C(/C)c2ccc(Cl)cc2)c2ccc(OCCN(C)C)cc2)cc1`, the growth with NCI-H23 lung is 87%; in the assay with NCI-H226 lung it was 94.4%; in the assay on NCI-H322M lung it was 90.5%; in the assay with HOP-62 NSCLC, 80.2%; with NCI-H460 lung, 66.6%; in the assay with HOP-92 NSCLC, 45.1%. For the same compound, the growth in the assay with NCI-H522 lung is 88.7%; in the assay with A549/ATCC NSCLC, 71.6%; in the assay on 786-0 renal it was 64.3%; in the assay with COLO 205 colon, 82.8%; in the assay on DU-145 prostate, 92.1%; with K-562 leukemia, 11.7%. Besides, the growth is 13.4% in the assay with MALME-3M melanoma; 79.8% in the assay on MDA-MB-231 breast; 55.8% in the assay on RXF 393 renal; 75.6% in the assay on SF-268 CNS; 94.4% in the assay on SF-295 CNS; 66% in the assay with SF-539 CNS. Further, the growth is 81% with UACC-257 melanoma and 64.2% in the assay on M14 melanoma.

As to `O=C(Nc1cccc(Cl)c1)Nc1nc2ccc(-c3cccc4ccccc34)cc2s1`, the growth is 24.6% in the assay with NCI-H23 lung; 57.5% with NCI-H226 lung; 71.1% in the assay on NCI-H322M lung; 61% in the assay with HOP-62 NSCLC; 34.1% with NCI-H460 lung; -2.69% (active) in the assay on HOP-92 NSCLC. Also, the growth was 25.8% in the assay on NCI-H522 lung; 36.9% in the assay on A549/ATCC NSCLC; 82.5% in the assay on 786-0 renal; 49.7% with COLO 205 colon; 42.7% in the assay on DU-145 prostate; 17.9% in the assay on K-562 leukemia. Besides, the growth with MALME-3M melanoma is 42.8%; in the assay with MDA-MB-231 breast, 75.2%; in the assay on RXF 393 renal, 84.4%; in the assay on SF-268 CNS it was 66.7%; in the assay with SF-295 CNS, 63.4%; in the assay with SF-539 CNS, 87%. In addition, the growth in the assay on UACC-257 melanoma was 50.6%; with M14 melanoma, 68.7%.

For the compound `O=C(Nc1ccc(Cl)cc1)Nc1nc2ccc([N+](=O)[O-])cc2s1`, the growth with NCI-H23 lung is -45.5% (active); in the assay with NCI-H226 lung, -15% (active); in the assay on NCI-H322M lung, 2.65% (active); in the assay with HOP-62 NSCLC, -33.5% (active); in the assay with NCI-H460 lung it was -9.27% (active); in the assay on HOP-92 NSCLC, -25.9% (active). In addition, the growth is -21.3% (active) in the assay on NCI-H522 lung; 1.71% (active) in the assay on A549/ATCC NSCLC; 5.56% (active) in the assay on 786-0 renal; -62.6% (active) in the assay with COLO 205 colon; 14% with DU-145 prostate; 1.43% (active) in the assay with K-562 leukemia. Besides, the growth is -21.3% (active) in the assay with MALME-3M melanoma; -17.5% (active) in the assay with MDA-MB-231 breast; -37.2% (active) with RXF 393 renal; 7.98% (active) in the assay with SF-268 CNS; -57.9% (active) with SF-295 CNS; -22.3% (active) in the assay on SF-539 CNS. Further, the results for the growth in the assay on UACC-257 melanoma and in the assay with M14 melanoma were -32.6% (active) and -20.4% (active), respectively.

Turning to `CCOC(=O)/C=c1\sc2n(c1=O)C1C(NN=2)N(CC)C(=O)N1CC` (stereo not given), the growth was 79.6% in the assay with NCI-H23 lung; 81.2% in the assay on NCI-H226 lung; 78.9% in the assay with NCI-H322M lung; 71.6% in the assay with HOP-62 NSCLC; 37.8% in the assay with NCI-H460 lung; 75.3% with HOP-92 NSCLC. In addition, the growth is 33.3% in the assay on NCI-H522 lung; 62.1% with A549/ATCC NSCLC; 63% in the assay with 786-0 renal; 51.3% in the assay on COLO 205 colon; 75.3% with DU-145 prostate; 24.1% in the assay on K-562 leukemia. In addition, the growth is 49.1% with MALME-3M melanoma; 66.8% with MDA-MB-231 breast; 70.2% in the assay with RXF 393 renal; 81.1% in the assay on SF-268 CNS; 46% in the assay with SF-295 CNS; 54.4% in the assay on SF-539 CNS. The results for the growth in the assay with UACC-257 melanoma and in the assay on M14 melanoma were 71.5% and 44.7%, respectively.

Consider `C/C(=C(/C)C1CC1CCN(C(=O)c1ccccn1)S(=O)(=O)c1ccc(C)cc1)C1CCCCC1` (stereo not given), for which the growth in the assay with NCI-H23 lung is 84.2%; in the assay on NCI-H226 lung it was 97%; in the assay on NCI-H322M lung, 105%; in the assay with HOP-62 NSCLC, 102%; in the assay on NCI-H460 lung it was 100%; in the assay on HOP-92 NSCLC, 104%. Moreover, the growth is 85.1% in the assay on NCI-H522 lung; 97% in the assay with A549/ATCC NSCLC; 95.5% in the assay with 786-0 renal; 108% in the assay with COLO 205 colon; 98.9% with DU-145 prostate; 96.8% in the assay with K-562 leukemia. Further, the growth is 104% in the assay with MALME-3M melanoma; 91.5% in the assay with MDA-MB-231 breast; 115% in the assay with RXF 393 renal; 97.5% in the assay on SF-268 CNS; 90.4% with SF-295 CNS; 99.4% with SF-539 CNS. For the same compound, the growth was 96.7% in the assay on UACC-257 melanoma and 101% with M14 melanoma.

As for `IP(CCCSc1n(Cc2ccc3ccccc3c2)c(-c2ccccc2)c(-c2ccccc2)[n+]1Cc1ccc2ccccc2c1)(c1ccccc1)(c1ccccc1)c1ccccc1`, the growth in the assay with NCI-H23 lung is 26.3%; in the assay on NCI-H226 lung, 78.8%; in the assay with NCI-H322M lung, 63.5%; with HOP-62 NSCLC, 31.2%; in the assay on NCI-H460 lung it was 22.8%; in the assay on HOP-92 NSCLC, -1.48% (active). The growth is 8.1% (active) with NCI-H522 lung; 26.7% in the assay with A549/ATCC NSCLC; 87.2% with 786-0 renal; -9.45% (active) in the assay on COLO 205 colon; 34.7% in the assay with DU-145 prostate; 25.3% with K-562 leukemia. Further, the growth with MALME-3M melanoma is 14.6%; in the assay with MDA-MB-231 breast, 32.5%; with RXF 393 renal it was 99.7%; in the assay with SF-268 CNS it was 23.8%; in the assay on SF-295 CNS it was 31.8%; with SF-539 CNS it was 35.3%. Also, the figures for the growth in the assay with UACC-257 melanoma and with M14 melanoma were 4.7% (active) and 51.5%, respectively.
